Data as given in PubChem BioAssay (NCATS).
Values without a mark were called inactive. Results filed as inconclusive are left out. A call without a number means that no potency is given here. Calls of active or inactive are those of the source. Unless noted, calls follow the shape of the dose curve; as a rule, active = well fitted curve in the direction sought with a large enough effect; inconclusive = small, poorly fitted or top-dose-only effect, or another doubt; inactive = no such curve, though single readings can be large; an effect the other way counts as inactive or inconclusive.

Tests used:
[1] = system: C33A; experiment: Primary qHTS to identify gynecologic anti-cancer compounds using libraries of approved drugs and bioactive compounds (AID 1345084); conditions: Gynecologic cancer cell panel viability, ATPlite luminescence, 48 h; series mostly up to 57.5 µM; also: nearly all actives have a fitted effect of over 55% in size
Outline: (§1)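 In this quantitative HTS, cell killing is estimated from loss of ATP-dependent luciferase light. Cells see five compound concentrations over a 48 h exposure.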

[2] = system: CASKI; experiment: as above; conditions: Gynecologic cancer cell panel viability, ATPlite luminescence, 48 h; series mostly up to 57.5 µM
Outline: as §1

[3] = system: Es-2; experiment: as above; conditions: Gynecologic cancer cell panel viability, ATPlite luminescence, 48 h; series mostly up to 57.5 µM
Outline: as §1

[4] = system: HeLa; experiment: as above; conditions: Gynecologic cancer cell panel viability, ATPlite luminescence, 48 h; series mostly up to 57.5 µM
Outline: as §1

[5] = system: Hek293T; experiment: as above; conditions: Gynecologic cancer cell panel viability, ATPlite luminescence, 48 h, control line for the selectivity index; series mostly up to 57.5 µM
Outline: as §1

[6] = system: JEG-3; experiment: as above; conditions: Gynecologic cancer cell panel viability, ATPlite luminescence, 48 h; series mostly up to 57.5 µM
Outline: as §1

[7] = system: OV90; experiment: as above; conditions: Gynecologic cancer cell panel viability, ATPlite luminescence, 48 h; series mostly up to 57.5 µM
Outline: as §1

[8] = system: PA-1; experiment: as above; conditions: Gynecologic cancer cell panel viability, ATPlite luminescence, 48 h; series mostly up to 57.5 µM
Outline: as §1

[9] = system: SKOV3; experiment: as above; conditions: Gynecologic cancer cell panel viability, ATPlite luminescence, 48 h; series mostly up to 57.5 µM
Outline: as §1

[10] = system: Tov-21-G; experiment: as above; conditions: Gynecologic cancer cell panel viability, ATPlite luminescence, 48 h; series mostly up to 57.5 µM
Outline: as §1

[11] = system: Tov112D; experiment: as above; conditions: Gynecologic cancer cell panel viability, ATPlite luminescence, 48 h; series mostly up to 57.5 µM
Outline: as §1

[12] = Drug repurposing screens with cells derived from glioblastoma tumor samples (AID 1345199); conditions: GBM patient neurospheres viability, ATP luminescence, 48 h; also: nearly all actives have a fitted effect of over 40% in size; also: potency is read from the fitted curve at half-maximal effect
Outline: (§2)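 Four patient lines of CD133+ GBM neurospheres were screened at several concentrations; hits were retested in those lines plus three slower-growing GBM lines, using 48-hour treatment and ATP-based viability.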

[13] = system: astro; experiment: as above; conditions: viability, ATP luminescence, 48 h; series mostly up to 45.9 µM
Outline: as §2

[14] = target: Nuclear receptor subfamily 1 group I member 2 (Rattus norvegicus) (UniProt Q9R1A7); experiment: qHTS assay for small molecule activators of the rat pregnane X receptor (rPXR) signaling pathway (AID 651751; call rule not given here); conditions: rPXR reporter cells, luciferase (One-Glo), 24 h
[15] = qHTS assay for small molecule activators of the human pregnane X receptor (PXR) signaling pathway (AID 720659; call rule not given here)
[16] = at 45.9 µM (top of the series), tumour line B
[17] = at 45.9 µM (top of the series), tumour line D
[18] = at 46 µM (top of the series), tumour line A

Nuclear receptor subfamily 1 group I member 2 (Rattus norvegicus), sequence (Q9R1A7 whole entry, looked up): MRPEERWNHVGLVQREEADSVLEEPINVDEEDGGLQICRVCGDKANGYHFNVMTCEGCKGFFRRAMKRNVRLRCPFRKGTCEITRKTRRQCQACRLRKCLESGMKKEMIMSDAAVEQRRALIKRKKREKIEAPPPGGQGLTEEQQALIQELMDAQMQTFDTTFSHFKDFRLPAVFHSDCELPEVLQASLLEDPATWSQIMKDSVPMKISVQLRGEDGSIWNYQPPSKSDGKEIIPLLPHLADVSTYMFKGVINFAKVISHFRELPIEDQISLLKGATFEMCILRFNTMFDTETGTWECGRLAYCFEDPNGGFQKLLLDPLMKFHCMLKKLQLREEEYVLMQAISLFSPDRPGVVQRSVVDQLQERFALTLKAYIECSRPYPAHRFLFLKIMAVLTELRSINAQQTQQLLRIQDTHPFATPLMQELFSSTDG

## O=C(N/N=C/c1ccc([N+](=O)[O-])o1)c1cc([N+](=O)[O-])cc([N+](=O)[O-])c1O
[1]
  Potency: inactive
[2]
  outcome: inactive
[3]
  Potency: inactive
[4]
  Potency: inactive
[5]
  outcome: inactive
[6]
  outcome: inactive
[7]
  Potency: inactive
[8]
  Potency: inactive
[9]
  outcome: inactive
[10]
  Potency: inactive
[11]
  Potency: inactive
[12]; [16]
  activity, negative = cell killing: -13.9%
[12]; [17]
  activity, negative = cell killing: -24.1%
[13]
  Potency: inactive

## CC(=O)NC1CCSC1=O (stereo not given)
[1]
  Potency: inactive
[2]
  outcome: inactive
[3]
  Potency: inactive
[4]
  Potency: inactive
[5]
  outcome: inactive
[6]
  outcome: inactive
[7]
  Potency: inactive
[8]
  Potency: inactive
[9]
  outcome: inactive
[10]
  Potency: inactive
[11]
  Potency: inactive
[12]; at 21.2 µM (top of the series), tumour line B
  activity, negative = cell killing: -5.98%
[12]; at 21.2 µM (top of the series), tumour line D
  activity, negative = cell killing: 7.84%
[12]; at 21.3 µM (top of the series), tumour line A
  activity, negative = cell killing: -12.3%
[12]; [16]
  activity, negative = cell killing: -16.4%
[12]; [17]
  activity, negative = cell killing: -12.7%
[13]
  Potency: inactive

## CC(Cc1ccccc1)NCCn1cnc2c1c(=O)n(C)c(=O)n2C (stereo not given)
[1]
  Potency: inactive
[2]
  outcome: inactive
[3]
  Potency: inactive
[4]
  Potency: inactive
[5]
  outcome: inactive
[6]
  outcome: inactive
[7]
  Potency: inactive
[8]
  Potency: inactive
[9]
  outcome: inactive
[10]
  Potency: inactive
[11]
  Potency: inactive
[12]; at 91.6 µM (top of the series), tumour line B
  activity, negative = cell killing: -19.2%
[12]; tumour line A
  Potency: 31.6 µM (active)
[13]
  Potency: inactive

## COC(=O)C(Cl)C(=O)OC
[1]
  Potency: inactive
[2]
  outcome: inactive
[3]
  Potency: inactive
[4]
  Potency: inactive
[5]
  outcome: inactive
[6]
  outcome: inactive
[7]
  Potency: inactive
[8]
  Potency: inactive
[9]
  outcome: inactive
[10]
  Potency: inactive
[11]
  Potency: inactive
[12]; [16]
  activity, negative = cell killing: -9.36%
[12]; [17]
  activity, negative = cell killing: -17%
[12]; [18]
  activity, negative = cell killing: -23.7%

## O=C1c2ccccc2C(=O)c2ccccc21
[1]
  Potency: inactive
[2]
  outcome: inactive
[3]
  Potency: inactive
[4]
  Potency: inactive
[5]
  outcome: inactive
[6]
  outcome: inactive
[7]
  Potency: inactive
[8]
  Potency: inactive
[9]
  outcome: inactive
[10]
  Potency: inactive
[11]
  Potency: inactive
[12]; [16]
  activity, negative = cell killing: 4.04%
[12]; [17]
  activity, negative = cell killing: -17.8%
[14]
  max response: 4.64%

## C[C@]12CC[C@@H]3c4ccc(OC(=O)N(CCCl)CCCl)cc4CC[C@H]3[C@@H]1CC[C@@H]2OP(=O)(O)O
[1]
  Potency: inactive
[2]
  outcome: inactive
[3]
  Potency: inactive
[4]
  Potency: inactive
[5]
  outcome: inactive
[6]
  outcome: inactive
[7]
  Potency: inactive
[8]
  Potency: inactive
[9]
  outcome: inactive
[10]
  Potency: inactive
[11]
  Potency: inactive
[12]; [16]
  activity, negative = cell killing: -5.05%
[12]; [17]
  activity, negative = cell killing: -6.53%
[13]
  Potency: 10 µM (active)

## O=c1[nH]oc2c1CCNC2
[1]
  Potency: inactive
[2]
  outcome: inactive
[3]
  Potency: inactive
[4]
  Potency: inactive
[5]
  outcome: inactive
[6]
  outcome: inactive
[7]
  Potency: inactive
[8]
  Potency: inactive
[9]
  outcome: inactive
[10]
  Potency: inactive
[11]
  Potency: inactive
[12]; [16]
  activity, negative = cell killing: -19.5%
[12]; [17]
  activity, negative = cell killing: -5.63%
[12]; [18]
  activity, negative = cell killing: -27.4%

## c1ccc(CN2CCNCC2)cc1
[1]
  Potency: inactive
[2]
  outcome: inactive
[3]
  Potency: inactive
[4]
  Potency: inactive
[5]
  outcome: inactive
[6]
  outcome: inactive
[7]
  Potency: inactive
[8]
  Potency: inactive
[9]
  outcome: inactive
[10]
  Potency: inactive
[11]
  Potency: inactive
[12]; at 194 µM (top of the series), tumour line B
  activity, negative = cell killing: 7.52%
[12]; at 194 µM (top of the series), tumour line D
  activity, negative = cell killing: -7.34%
[12]; tumour line A
  Potency: 126 µM (active)

## CCC(CC)(CNC(=O)CCCO)c1cccc(OC)c1
[1]
  Potency: inactive
[2]
  outcome: inactive
[3]
  Potency: inactive
[4]
  Potency: inactive
[5]
  outcome: inactive
[6]
  outcome: inactive
[7]
  Potency: inactive
[8]
  Potency: inactive
[9]
  outcome: inactive
[10]
  Potency: inactive
[11]
  Potency: inactive

## CCN[C@@H](C)Cc1ccccc1
[1]
  Potency: inactive
[2]
  outcome: inactive
[3]
  Potency: inactive
[4]
  Potency: inactive
[5]
  outcome: inactive
[6]
  outcome: inactive
[7]
  Potency: inactive
[8]
  Potency: inactive
[9]
  outcome: inactive
[10]
  Potency: inactive
[11]
  Potency: inactive
[12]; at 108 µM (top of the series), tumour line B
  activity, negative = cell killing: -6.22%
[12]; at 108 µM (top of the series), tumour line D
  activity, negative = cell killing: -20.9%
[13]
  Potency: inactive

## Nc1nc(N)nc(NC2CC2)n1
[1]
  Potency: inactive
[2]
  outcome: inactive
[3]
  Potency: inactive
[4]
  Potency: inactive
[5]
  outcome: inactive
[6]
  outcome: inactive
[7]
  Potency: inactive
[8]
  Potency: inactive
[9]
  outcome: inactive
[10]
  Potency: inactive
[11]
  Potency: inactive
[12]; [16]
  activity, negative = cell killing: -5.44%
[12]; [17]
  activity, negative = cell killing: -12.5%
[14]
  max response: 2.97%
[15]
  outcome: inactive
